Source: PubChem (National Center for Advancing Translational Sciences (NCATS))
Sampled rows, rich in hits. Any-hit rate of the full collection: about 6.6%.
HepG2 tox – counter-screen for TGF-b inhibitors: cytotoxicity in HepG2 cells; AID 588856; 410,000 compounds, 0.76% hits; HepG2 CAGA-GFP viability, ATP luminescence, 18 h; Potency, µM (series often up to 46.1 µM), for inactives: top-dose activity change, negative = cytotoxicity, actives largely listed as cytotoxic
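CellTiter-Glo luminescence gave cytotoxicity after 18 hours at 37 degrees C. The cells were HepG2 CAGA-GFP in 1% FBS DMEM, stimulated with 500 pg/mL TGF-beta after compound addition. %Activity was normalised to no-cell wells (complete cell-killing) and DMSO (no toxicity), and curves were fitted and classified.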
HT1080 IDH1KD tx – kills HT-1080 cells with IDH1 knockdown; HT-1080 IDH1 knockdown viability, ATP luminescence, 48 h; Potency, µM (doses to about 46.1 µM), without a hit: at the top dose activity, negative = toxicity, usual class: cytotoxic; 360,000 compounds, 2% hits;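 note: 0% = DMSO wells and -100% = cell-free medium wells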
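In this qHTS, HT-1080 cells depleted of IDH1 are exposed for 48 h at 37 °C to compound titrations. Toxicity is scored from CellTiter-Glo luminescence, with DMSO as full viability and medium alone as none.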
KB-V1 cytotox – KB-V1 MDR subline cytotoxicity; 400,000 compounds, 3.4% hits; Potency, µM (series often up to 46.1 µM), usual class: cytotoxic; KB-V1 MDR cells viability, CellTiter-Glo, 72 h; AID 1347076; note: % is set by controls: 0 for no effect and ±100 for the full control effect; nearly all actives have a fitted effect of over 60% in size
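Potencies derive from concentration-effect curves fitted to normalized luminescence (CellTiter-Glo) of KB-V1 cells treated for 72 h at 37 degrees C in phenol-red-free DMEM containing 10% FBS.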
KB-3-1 tox – kills parental KB-3-1 adenocarcinoma cells; KB-3-1 viability, CellTiter-Glo ATP luminescence, 72 h; Potency, µM (highest dose often 46.1 µM), most hits filed as cytotoxic; 400,000 compounds, 1.4% hits; AID 1347075; note: % is set by controls: 0 for no effect and ±100 for the full control effect; nearly all actives have a fitted effect of over 60% in size
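KB-3-1 parental drug-naive adenocarcinoma cells in DMEM/10% FBS, incubated 72 h at 37 C with pin-transferred compounds across a concentration series. Viability by CellTiter-Glo luminescence; concentration-response curves fitted after normalization.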
TGFb inhibitor – blocks TGF-b signaling; AID 588855; HepG2 CAGA-GFP TGF-b/SMAD3 reporter, GFP fluorescence, 18 h; TGF-beta stimulated, 500 pg/mL final; 410,000 compounds, 1.2% hits; Potency, µM (doses to about 46.1 µM), for the others: at the top dose activity, negative = inhibition, usual class: inhibitors; note: % is set by controls: 0 for no effect and ±100 for the full control effect; nearly all actives have a fitted effect of over 65% in size
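Smad-responsive CAGA-GFP expression was quantified in HEPG2 cells exposed to compounds and 500 pg/mL final TGF-beta for 18 h at 37 degrees C; unstimulated wells defined full inhibition.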
HT1080NT lethal – kills 2HG-producing HT-1080-NT fibrosarcoma cells. Potency, µM (doses to about 46.1 µM), inactives show at the top dose activity, negative = less viability, hits mostly cytotoxic. HT-1080-NT fibrosarcoma viability, CellTiter-Glo ATP luminescence, 48 h. AID 686970. 360,000 compounds, 1.6% hits;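 note: NT is the 2HG producing partner of a matched IDH1 knockdown line; 0% = DMSO-treated cells and -100% = media-only wells without cells; nearly all actives have a fitted effect of over 55% in size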
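Luminescent CellTiter-Glo readout after 48 hours of compound exposure at 37 degrees C defined viability of HT-1080-NT cells. Activity was normalized to DMSO wells and cell-free media wells; concentration-response curves were fitted and assigned curve classes.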
Starred values were filed as active, the others as inactive; i = inactive; ? = inconclusive; / = no result given; ! = a repeat was not active. Calls come from the whole dose curve; as a rule, active = well fitted curve in the direction sought with a large enough effect; inconclusive = small, poorly fitted or top-dose-only effect, or another doubt; inactive = no such curve, though single readings can be large; an effect the other way counts as inactive or inconclusive. Potency is the fitted concentration of half-maximal effect.

SMILES	HepG2 tox	HT1080 IDH1KD tx	KB-V1 cytotox	KB-3-1 tox	TGFb inhibitor	HT1080NT lethal
CCN(C(=O)C1CCCN(S(=O)(=O)c2c(C)noc2/C=C/N(C)C)C1)c1cccc(C)c1 (centres undefined)	-7%	/	i	i	8%	/
N#Cc1cc(C#N)c(N2CCN(c3cccc(Cl)n3)CC2)nc1N	-16%	?	18µM*	i	27%	?
CNC(=O)c1sc(-c2ccccn2)nc1C	12%	17%	i	i	0%	24%
CCOC(=O)N1CCN(C(=O)COc2cccc3c2CCN(Cc2ccccc2C)C3=O)CC1	-21%	-6%	?	i	-2%	-7%
CC(C)(C)c1ccc(OCCCCCCN2CCNCC2)cc1	-173%	23µM*	?	?	?	?
CCCCCCOc1ccc(/C(C)=N/NC2=NCCN2)cc1	14µM*	-7%	i	i	?	-19%
COc1cc2cc(-c3ccc(O)cc3O)nc(C)c2cc1OC	-33%	?	6.5µM*	?	-11%	-12%
N#Cc1cc2c(nc1SCC(=O)NCc1ccc3c(c1)OCO3)CCCCC2	-1%	-3%	13µM*	i	?	5%
C[C@@H]1CN([C@@H](C)CO)C(=O)c2cc(Br)cnc2O[C@H]1CN(C)C(=O)c1ccc2c(c1)OCO2	0%	1%	i	i	13%	0%
CC1(C)Cc2c(C#N)c(N)sc(=S)c2CS1	3.5µM*	0%	?	i	-7%	0%
Cc1c(C(=O)OC2CCCCC2)[nH]c2c1C(=O)CC(c1ccccc1)C2 (centres undefined)	7%	/	?	i	36%	/
COc1ccc2oc3cc(C)[n+]([O-])c(-c4ccc(C)cc4)c3c2c1	-18%	-13%	5.8µM*	?	?	-3%
Brc1ccc(-c2csc(N/N=C/c3ccco3)n2)cc1	3%	0%	i	i	-2%	1%
CC(=O)Nc1cccc(OC2=NS(=O)(=O)c3ccccc32)c1	/	/	i	i	/	/
Cc1cc(C)c(/C=C/c2onc(C)c2S(=O)(=O)N2CCC(C(=O)N(C)Cc3ccccc3)CC2)c(C)c1	0%	/	/	/	?	/
CC(C)(C)c1ccc(OCc2nc3ccccc3n2CCOc2ccccc2)cc1	-36%	/	i	i	-13%	/
Oc1ccc(Cl)cc1Nc1nc(NCC2CCCO2)c2ccccc2n1 (centres undefined)	-38%	/	i	i	?	/
N#CCCCSc1ncccc1-c1nc2ccccc2[nH]1	16%	3%	13µM*	i	7%	10%
COc1cc(NC(=O)C(c2ccccc2)c2ccccc2)c(C(=O)O)cc1OC	25%	1%	i	i	25%	0%
Cc1nc2c(=O)n(C)c(=O)n(C)c2nc1Cl	11µM*	5.8µM*	?	15µM*	7.1µM*	9.2µM*
CCOC(=O)c1c(-c2cccs2)csc1NC(=O)CN1CC(C)OC(C)C1 (centres undefined)	20µM*	?	i	i	?	?
O=S(=O)(O)c1cc(O)c2c(O)c(N=Nc3cc(Cl)ccc3O)c(S(=O)(=O)O)cc2c1	-31%	?	?	15µM*	-20%	?
CCOc1ccccc1-c1noc(CCCC(=O)Nc2cccc(C(F)(F)F)c2)n1	-35%	/	i	i	?	/
COc1cccc(NC(=O)CN(c2ccc([N+](=O)[O-])cc2)S(=O)(=O)c2ccccc2)c1	-4%	1%	i	i	-2%	8%
CN1CCN(c2ccccc2NC(=O)c2ccc(N3CCCC3)c([N+](=O)[O-])c2)CC1	7%	?	i	i	10%	13µM*
SMILES	HepG2 tox	HT1080 IDH1KD tx	KB-V1 cytotox	KB-3-1 tox	TGFb inhibitor	HT1080NT lethal
O=C(Nc1ccc(S(=O)(=O)NCCc2ccccc2)cc1)c1ccc(Br)o1	-28%	-5%	10µM*	i	3%	-20%
CCCN1CCN(CC2=C(C(=O)OCC)C(c3ccc(Cl)cc3)NC(=O)N2)CC1 (centres undefined)	-30%	/	i	i	-22%	/
CC1CCN(C(=O)C(C)OC(=O)c2ccc(S(C)(=O)=O)c([N+](=O)[O-])c2)CC1 (centres undefined)	-77%	/	i	?	10µM*	/
CCCCOc1ccc(C(=O)NCC2(N3CCN(C)CC3)CCCCC2)cc1	-20%	/	/	/	0%	/
CN(C)C1CN(Cc2cn(Cc3cccc(C(F)(F)F)c3)nn2)S(=O)(=O)C1 (centres undefined)	/	3%	i	i	/	18%
COc1ccc(C)cc1N(C)C(=O)c1sc2nc3n(c(=O)c2c1C)CCCCC3	26%	/	i	i	18%	/
CSC1=C(C#N)C(c2ccc(Cl)cc2)C2=C(CC(C)(C)CC2=O)N1 (centres undefined)	4%	8.2µM*	21µM*	?	11µM*	-29%
O=S(=O)(NCCc1ccncc1)c1ccc(S(=O)(=O)N2CCCCCC2)cc1	-4%	-11%	18µM*	i	6%	-13%
COc1ccccc1C(=O)COC(=O)c1cc([N+](=O)[O-])ccc1N1CCOCC1	-2%	1%	?	i	8%	-4%
C=CCN(CC=C)c1cnn(-c2nc3ccccc3[nH]2)c(=O)c1Cl	-35%	-12%	4.1µM*	i	0%	3%
C[C@H](O)[C@@H]1CN2CCc3c([nH]c4ccccc34)[C@@H]2C[C@@H]1N(C)C(=S)Nc1ccc(C#N)cc1	-18%	-20%	?	i	?	-15%
CCc1ccc(-n2c(=O)c3sc4ccccc4c3n(Cc3cccc(F)c3)c2=O)cc1	7%	/	i	i	2%	/
COc1ccc(CCNC(=O)CCCn2c(=O)c3ccccc3n(Cc3cccc(Cl)c3)c2=O)cc1OC	-37%	/	i	i	11µM*	/
Cc1ccc(/C(O)=C/c2nc3ccccc3oc2=O)cc1	-2%	23µM*	i	i	?	-12%
COC(=O)c1ccc(OC)c(Cn2c(=O)n(-c3cccc(Cl)c3)c(=O)c3c2c2cc(C)ccc2n3C)c1	-2%	/	i	i	7%	/
S=C1SCN(CC2CC2)CN1CC1CC1	-10%	-10%	i	i	11µM*	?
CCOc1cc(/C=N\NC(N)=O)cc(Br)c1OC(C)C	-34%	-10%	12µM*	7.3µM*	?	-6%
